Measured values as given in PubChem BioAssay.
The source made the active and inactive calls. Unless noted, how the calls were made is not given here.

Key:
[1] = anti-His antibody binders, primary screen, artefact control for SMM control protein annotation, biochemical, small-molecule microarray, 635 nm fluorescence (AID 1128); conditions: anti-His Alexa647 antibody binding, higher = more signal;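 further: score merges feature fluorescence with signal-to-noise for each printed compound spot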
[2] = test system: Human papillomavirus type 1a E7 protein (residues 1-88); experiment: HPV1a E7 small-molecule binders, primary screen, biochemical, small-molecule microarray, residues 1-88, 635 nm (AID 1129); conditions: small-molecule microarray binding, fluorescence 635 nm; higher = more signal
[3] = biological target: Focal adhesion kinase 1 (Homo sapiens) (UniProt Q05397); experiment: small-molecule microarray binders of FAK, primary screen, biochemical, 635/667 nm fluorescence, BSA, DTT (AID 1130); conditions: PTK2 binding, 635 nm fluorescence, higher = more signal;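 further: composite of spot emission at 667 nm and signal to noise over triplicate slides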
Chain of Focal adhesion kinase 1 (Homo sapiens) (Q05397 whole entry, looked up): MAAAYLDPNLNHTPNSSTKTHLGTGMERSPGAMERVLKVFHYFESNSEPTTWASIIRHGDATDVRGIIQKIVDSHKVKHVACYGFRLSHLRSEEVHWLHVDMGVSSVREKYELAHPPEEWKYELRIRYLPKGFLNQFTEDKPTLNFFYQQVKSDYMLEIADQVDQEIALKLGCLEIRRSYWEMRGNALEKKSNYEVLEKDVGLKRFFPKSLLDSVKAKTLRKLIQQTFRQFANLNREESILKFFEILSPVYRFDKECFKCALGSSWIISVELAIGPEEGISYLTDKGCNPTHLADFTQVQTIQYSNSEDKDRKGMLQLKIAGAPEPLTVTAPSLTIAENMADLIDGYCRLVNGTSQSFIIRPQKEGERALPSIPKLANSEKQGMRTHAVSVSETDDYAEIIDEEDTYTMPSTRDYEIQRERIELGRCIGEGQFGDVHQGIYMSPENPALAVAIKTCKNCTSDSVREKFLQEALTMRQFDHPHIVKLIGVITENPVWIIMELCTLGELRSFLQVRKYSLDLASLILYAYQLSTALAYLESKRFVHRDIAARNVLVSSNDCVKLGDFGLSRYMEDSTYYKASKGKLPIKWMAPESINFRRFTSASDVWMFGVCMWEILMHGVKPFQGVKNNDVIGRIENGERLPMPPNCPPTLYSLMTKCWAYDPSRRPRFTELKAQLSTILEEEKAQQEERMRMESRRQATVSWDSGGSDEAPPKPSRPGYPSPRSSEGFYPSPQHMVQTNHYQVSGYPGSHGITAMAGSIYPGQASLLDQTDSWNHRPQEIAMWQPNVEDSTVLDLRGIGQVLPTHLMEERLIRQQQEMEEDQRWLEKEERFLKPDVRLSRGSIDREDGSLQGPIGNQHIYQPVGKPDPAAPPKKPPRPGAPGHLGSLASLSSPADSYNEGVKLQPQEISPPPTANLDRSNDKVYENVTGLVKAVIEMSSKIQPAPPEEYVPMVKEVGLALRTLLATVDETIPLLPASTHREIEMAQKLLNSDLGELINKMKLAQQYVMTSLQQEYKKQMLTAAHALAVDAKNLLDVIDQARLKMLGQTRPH

[4] = test system: Fibrinogen (Alexa647-labelled); experiment: fibrinogen binders on compound microarrays, profiling panel, artefact control for SMM control-protein annotation, biochemical, small-molecule microarray, 635/667 nm fluorescence (AID 1131); conditions: fibrinogen-A647 binding fluorescence, higher = more signal;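 further: z-score merges 667 nm fluorescence with per-spot signal-to-noise over triplicate slides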
[5] = biological target: Follistatin (Homo sapiens) (UniProt P19883); experiment: follistatin binders on small-molecule microarrays, primary screen, biochemical, small-molecule microarray, 635/667 nm fluorescence (AID 1132); conditions: FST binding, 635 nm fluorescence, higher = more signal
Chain of Follistatin (Homo sapiens) (P19883 whole entry, looked up): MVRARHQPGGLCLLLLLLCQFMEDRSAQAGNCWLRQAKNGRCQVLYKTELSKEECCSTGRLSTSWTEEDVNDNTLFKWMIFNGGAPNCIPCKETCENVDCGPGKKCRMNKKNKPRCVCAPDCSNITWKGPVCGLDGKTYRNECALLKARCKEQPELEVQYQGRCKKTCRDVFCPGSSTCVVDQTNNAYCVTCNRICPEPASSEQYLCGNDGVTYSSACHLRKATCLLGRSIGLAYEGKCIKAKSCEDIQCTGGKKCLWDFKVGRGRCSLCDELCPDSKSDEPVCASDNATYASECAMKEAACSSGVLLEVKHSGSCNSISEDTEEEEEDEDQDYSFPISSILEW

[6] = biological target: Fibroblast growth factor 2 (Homo sapiens) (UniProt P09038); experiment: FGF2 binders on small-molecule microarrays, primary screen, biochemical, small-molecule microarray, 635/667 nm fluorescence (AID 1133); conditions: small-molecule microarray binding, FGF2, fluorescence 635/667; higher = more signal
Chain of Fibroblast growth factor 2 (Homo sapiens) (P09038 whole entry, looked up): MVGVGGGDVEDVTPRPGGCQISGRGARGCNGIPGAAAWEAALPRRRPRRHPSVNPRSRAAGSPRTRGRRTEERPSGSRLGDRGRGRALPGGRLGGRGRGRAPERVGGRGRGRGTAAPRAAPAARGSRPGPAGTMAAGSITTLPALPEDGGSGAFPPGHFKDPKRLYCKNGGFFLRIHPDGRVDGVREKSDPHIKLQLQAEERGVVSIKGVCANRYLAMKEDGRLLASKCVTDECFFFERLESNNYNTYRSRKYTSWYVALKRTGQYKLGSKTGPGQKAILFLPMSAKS

[7] = mitochondrial membrane potential change in A549 cells, profiling panel, cell-based, JC-1 fluorescence, basal, 24 h, 100 nL (AID 1138); conditions: higher = more signal;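 further: A549 lung adenocarcinoma cells under basal conditions with no added stimulus; test concentration not given here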
[8] = test system: Lefty1; experiment: Lefty1 binders on small-molecule microarrays, primary screen, biochemical, small-molecule microarray, 635/667 nm fluorescence (AID 1139); conditions: small-molecule microarray binding, fluorescence 635/667; higher = more signal
[9] = test system: wheat germ agglutinin (Triticum aestivum), Alexa647-labelled; experiment: wheat germ agglutinin binders on compound microarrays, profiling panel, artefact control for SMM control-protein annotation, biochemical, small-molecule microarray, 635/667 nm fluorescence (AID 1140); conditions: WGA-A647 binding, 635 nm fluorescence, higher = more signal;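 further: score merges 667 nm feature emission with signal to noise over triplicate slides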
[10] = biological target: Luciferin 4-monooxygenase (Photinus pyralis) (UniProt P08659); experiment: firefly luciferase enzyme inhibitors, primary screen, biochemical, luminescence, purified enzyme, 2006 set (AID 1141); conditions: SteadyGlo luminescence, 30 min, higher = more signal, called active from +8 up or from −8 down;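 further: cell-free assay with purified firefly luciferase at 100 ng per well in PBS; test concentration not given here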
Chain of Luciferin 4-monooxygenase (Photinus pyralis) (P08659 whole entry, looked up): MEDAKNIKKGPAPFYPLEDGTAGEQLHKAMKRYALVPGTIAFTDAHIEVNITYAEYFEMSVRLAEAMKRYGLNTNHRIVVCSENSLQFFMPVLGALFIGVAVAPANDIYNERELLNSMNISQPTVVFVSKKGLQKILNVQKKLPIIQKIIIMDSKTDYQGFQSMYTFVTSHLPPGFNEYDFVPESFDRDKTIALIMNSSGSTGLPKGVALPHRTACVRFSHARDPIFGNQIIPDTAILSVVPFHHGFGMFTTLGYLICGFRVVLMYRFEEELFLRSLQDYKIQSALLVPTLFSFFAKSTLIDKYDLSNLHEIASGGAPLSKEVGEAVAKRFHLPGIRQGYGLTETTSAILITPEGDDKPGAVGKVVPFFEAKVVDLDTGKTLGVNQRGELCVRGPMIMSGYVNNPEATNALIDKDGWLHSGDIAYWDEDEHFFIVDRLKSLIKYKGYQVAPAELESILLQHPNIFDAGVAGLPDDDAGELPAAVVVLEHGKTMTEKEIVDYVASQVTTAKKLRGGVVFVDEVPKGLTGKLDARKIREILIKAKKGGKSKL

[11] = test system: Wnt5a (protein binding on small-molecule microarray); experiment: Wnt5a binders on small-molecule microarray, primary screen, biophysical, 635/667 nm fluorescence (AID 1142); conditions: 635 nm fluorescence, higher = more signal;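 further: fluorescence read at 667 nm with signal to noise per printed feature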
[12] = cell viability in Huh7 cells, primary screen, cytotoxicity control for HCV replication inhibitor project, CellTiter-Glo luminescence, basal, 48 h (AID 1143); conditions: Huh7 HCV replicon, higher = more signal, called active from +8 up or from −8 down;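 further: Huh7 hepatoma cells carrying a hepatitis C replication reporter with no stimulus; test concentration not given here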
[13] = P. aeruginosa biofilm formation inhibitors, primary screen, PAO1 strain, BacTiter-Glo luminescence, LB-PBS (AID 1144); conditions: 12 h, higher = more signal
[14] = CREB reporter modulators without forskolin, primary screen, cell-based, PC12, CRE-LacZ reporter, unstimulated (AID 1145); conditions: no forskolin, luminescence, 4.5 h, higher = more signal, called active from +8 up or from −8 down
[15] = CREB reporter modulators under forskolin, primary screen, cell-based, PC12, CRE-LacZ reporter, forskolin-stimulated (AID 1146); conditions: luminescence, 4.5 h, higher = more signal, called active from +8 up or from −8 down;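 further: PC12 cells with 6xCRE LacZ reporter stimulated by forskolin 10 µM; beta-galactosidase reporter signal reflecting CREB driven transcription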
[16] = biological target: Streptavidin (Streptomyces avidinii) (UniProt P22629); experiment: streptavidin binders on small-molecule microarray, primary screen, artefact control for SMM compound annotation, biophysical, 635/667 nm fluorescence (AID 1147); conditions: streptavidin binding, higher = more signal;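 further: signal reflects streptavidin binding to arrayed compounds as a control protein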
Chain of Streptavidin (Streptomyces avidinii) (P22629 whole entry, looked up): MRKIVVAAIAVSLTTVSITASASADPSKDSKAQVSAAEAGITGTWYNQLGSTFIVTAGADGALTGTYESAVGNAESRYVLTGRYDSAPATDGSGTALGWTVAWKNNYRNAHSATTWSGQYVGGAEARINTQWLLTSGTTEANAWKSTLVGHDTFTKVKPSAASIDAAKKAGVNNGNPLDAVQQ

[17] = small-molecule binders of probe aInhba, primary screen, biochemical, small-molecule microarray, 635/667 nm fluorescence (AID 1148); conditions: higher = more signal;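 further: score merges 667nm spot fluorescence with signal-to-noise for antibody binding to printed compounds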
[18] = biological target: Torsin-1A (Homo sapiens) (UniProt O14656); experiment: torsin A binders from cell lysate, primary screen, small-molecule microarray, wild-type, 635/667 nm (AID 1149); conditions: COS7 hTOR1A-WT lysate, 635 nm fluorescence, higher = more signal
Chain of Torsin-1A (Homo sapiens) (O14656 whole entry, looked up): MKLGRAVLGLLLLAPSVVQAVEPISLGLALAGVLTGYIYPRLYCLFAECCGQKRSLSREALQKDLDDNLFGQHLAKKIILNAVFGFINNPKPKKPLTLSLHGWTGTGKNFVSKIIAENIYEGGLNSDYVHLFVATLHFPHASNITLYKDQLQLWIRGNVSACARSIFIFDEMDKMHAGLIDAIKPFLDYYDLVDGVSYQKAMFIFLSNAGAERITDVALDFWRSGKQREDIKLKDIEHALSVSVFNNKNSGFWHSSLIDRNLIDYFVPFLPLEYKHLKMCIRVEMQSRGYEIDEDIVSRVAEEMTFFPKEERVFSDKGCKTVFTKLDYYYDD

[19] = biological target: Torsin-1A (Homo sapiens) (UniProt O14656); experiment: small-molecule binders of mutant TOR1A in lysate, primary screen, cell lysate, small-molecule microarray, COS7 lysate, 635/667 nm fluorescence (AID 1150); conditions: COS7 hTOR1A mutant lysate, 635 nm fluorescence, higher = more signal;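 further: score pools 667 nm emission and signal to noise measuring lysate protein binding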
[20] = test system: Sonic hedgehog protein (Shh); experiment: small-molecule binders of Shh protein, primary screen, biochemical, small-molecule microarray, 635/667 nm fluorescence (AID 1151); conditions: small-molecule microarray binding, 635 nm fluorescence; higher = more signal;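 further: Shh protein binding to compounds spotted on small-molecule microarray slides; score combines spot fluorescence intensity with signal-to-noise across triplicate slides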

Structure (SMILES)	composite z-score [1]	composite z-score [2]	composite z-score [3]	composite z-score [4]	composite z-score [5]	composite z-score [6]	z-score [7]	composite z-score [8]	composite z-score [9]	z-score [10]	composite z-score [11]	z-score [12]	z-score [13]	z-score [14]	z-score [15]	composite z-score [16]	composite z-score [17]	composite z-score [18]	composite z-score [19]	composite z-score [20]
CC[C@H]1C2=C3C(CC[C@H]4C(OCc5ccc(F)cc5C(F)(F)F)OC[C@](C)([C@@H]34)N(C(=O)OC(C)(C)C)C2)C(COC)C1COC (stereo not given in full)	-0.0372	0.0144	-0.093	-0.0416	-0.0566	-0.758	0.767	-0.477	0.225	0.303 (inactive)	-0.173	0.0724 (inactive)	1.02 (inactive)	-0.379 (inactive)	1.01 (inactive)	-0.214	0.029	-0.0927	-0.0476	-1.3
CC(C)C[C@@H]1NC(=O)[C@@H]2C[C@H](C(=O)NCCCCN(C)C)[C@H](c3cccc(OCCO)c3)N2C1=O	-0.421	-0.46	0.392	-1.81	0.787	0.549	-0.57	0.24	0.779	0.857 (inactive)	-0.179	-0.193 (inactive)	-1.25 (inactive)	-0.817 (inactive)	0.645 (inactive)	-0.911	0.0108	0.352	0.718	1.24
COCCOC(=O)N1C(=O)[C@@]2(c3cc(C#Cc4ccc(OC)cc4)ccc31)[C@H](c1ccccc1OCCO)N1[C@H](c3ccccc3)[C@H](c3ccccc3)OC(=O)[C@H]1[C@@H]2C(=O)N1CCCCCCC1	0.623	1.2	0.701	-0.183	1.51	1.73	-0.775	1.23	1.33	-0.246 (inactive)	1.28	-4.35 (inactive)	-2.23 (inactive)	-1.42 (inactive)	-0.693 (inactive)	2.64	1.56	2.72	2.09	2.04
N#Cc1ccc(NN2C(C(O)c3ccc(F)cc3)C=CC3C(=O)N(c4ccccc4)C(=O)C32)cc1 (stereo not given)	1.57	0.57	0.171	0.797	0.0089	0.866	0.324	-0.577	0.94	0.646 (inactive)	0.0035	0.632 (inactive)	-0.377 (inactive)	0.629 (inactive)	0.521 (inactive)	0.945	-0.0791	0.0271	-0.0504	-0.304
COC(=O)C(CC#Cc1ccc2c(c1)[C@]1(C(=O)N2)[C@H](c2ccccc2OCCO)N2[C@H](c3ccccc3)[C@H](c3ccccc3)OC(=O)[C@H]2[C@@H]1C(=O)NC[C@H](O)c1ccccc1)C(=O)OC	1.42	1.23	3.08	0.427	0.597	1.06	-0.789	0.697	1.14	-0.832 (inactive)	0.572	-3.75 (inactive)	-1.26 (inactive)	-0.168 (inactive)	0.717 (inactive)	0.0979	-0.199	0.951	0.68	1.22
CC(=O)NCCCC[C@@H]1NC(=O)[C@@H]2C[C@H](C(=O)NCCCC[N+](C)(C)C)[C@H](c3ccc(O)cc3)N2C1=O	3.1	-0.882	-0.218	0.764	1.48	1.73	-1.12	1.49	-0.23	-0.174 (inactive)	0.522	-2.24 (inactive)	-0.279 (inactive)	-0.122 (inactive)	-0.528 (inactive)	-0.146	0.242	0.804	0.547	2.24
C=CCC(OC(C)=O)[C@@H]1[C@@H](N(Cc2cc3ccccc3o2)C(=O)Cc2ccc(F)cc2)c2cc(OCCCO)ccc2N1C(=O)c1ccc2ccccc2c1 (stereo not given in full)	-0.232	-0.835	-0.167	-1.03	0.722	-0.143	1.08	0.777	0.181	-0.514 (inactive)	0.117	-0.008 (inactive)	0.101 (inactive)	2.6 (inactive)	0.86 (inactive)	0.0943	-0.176	-0.312	0.237	0.697
COc1ccc([Si](C)(C)[C@@H]2[C@@H](CC(=O)N(CCO)Cc3ccccc3)O[C@]3(C(=O)N(Cc4cccc(N5C(=O)c6cccc7cccc5c67)c4)c4ccccc43)[C@H]2C)cc1	0.63	-0.46	0.994	0.725	1.1	1.72	-0.538	0.972	0.369	0.187 (inactive)	-0.164	-5.84 (inactive)	-1.02 (inactive)	-0.999 (inactive)	-0.823 (inactive)	-0.24	-0.0762	-0.0207	0.502	0.982
COCC1=C2[C@@H](CCc3ccccc3)OB(O)C[C@@H]2[C@@H]2C(=O)C=CC(=O)[C@@H]2C1	1.39	0.736	0.238	0.0217	0.648	0.519	-1.23	0.654	0.982	-3.14 (inactive)	0.0021	-1.9 (inactive)	0.353 (inactive)	19.2 (active)	22.8 (active)	0.55	0.0212	0.246	0.292	0.963
[N-]=[N+]=NCc1ccccc1[C@H]1OC(c2ccc(OCCCO)cc2)=N[C@@]1(CCS(=O)(=O)c1ccccc1)C(=O)NCC(O)CO (stereo not given in full)	2.5	1.26	1.33	1.01	1.36	0.877	-1.22	-0.385	0.983	-0.986 (inactive)	0.914	-0.119 (inactive)	-1.53 (inactive)	1.99 (inactive)	-0.75 (inactive)	1.2	0.257	0.662	1.41	-0.276
